# In the supplement of paper PMC3334620:
# Over roughly 33,000 sequences, “E-score (-0.5 to 0.5)” has its median near -0.0014; the highest 2% begin near 0.25. Shown is part of a subset that was picked to be rich in the highest values.
# Molecular target: T1, Cad1 (UniProt P24813)
# T1 sequence: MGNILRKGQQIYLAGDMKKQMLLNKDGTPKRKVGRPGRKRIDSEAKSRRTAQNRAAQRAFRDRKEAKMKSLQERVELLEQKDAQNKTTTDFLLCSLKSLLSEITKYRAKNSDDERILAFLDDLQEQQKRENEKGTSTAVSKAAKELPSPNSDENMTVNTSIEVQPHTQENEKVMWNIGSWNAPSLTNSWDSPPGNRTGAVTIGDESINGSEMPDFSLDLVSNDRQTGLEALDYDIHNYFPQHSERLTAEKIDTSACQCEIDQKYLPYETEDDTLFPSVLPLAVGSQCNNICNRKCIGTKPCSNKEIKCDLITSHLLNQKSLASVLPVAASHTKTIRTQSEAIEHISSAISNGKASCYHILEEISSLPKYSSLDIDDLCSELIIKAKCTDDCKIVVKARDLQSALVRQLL
# Assay: PBM E-score (8-mer binding enrichment) (E-score (-0.5 to 0.5)); higher = stronger / more preferred TF binding
# Details: protein concentration: 100 nM; construct: GST-full length
# Method in brief: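 Detection of bound protein used fluorescent anti-GST, with scans normalised by masliner. The proteins were GST-tagged yeast transcription factors applied at about 100-200 nM to universal all-10-mer Agilent arrays made double-stranded by primer extension. Each ungapped eight-base word, pooled with its reverse complement, was scored with an E-score from the Universal PBM Analysis Suite.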
row,Sequence,PBM E-score
1,AATCCGGG,-0.0636
2,GACGTTAA,0.245
3,GCTGAGCC,-0.119
4,ACTGACAT,-0.0482
5,CATGACAA,0.165
6,GGTCGCTA,-0.112
7,ACTGATTA,0.265
8,AACCTTGG,-0.168
9,AATGCGCG,0.305
10,CATTAATG,0.198
11,CAAATATG,0.135
12,ACATGTAT,0.204
13,ATGGCCTG,0.0685
14,CTTATATC,0.0947
15,AACGCCGG,-0.0998
16,GCGTTAGC,0.0751
17,ACGGATAA,0.0973
18,CGTTACGA,0.111
19,ACGCTGAT,0.166
20,CGCACCGA,-0.0919
21,CGCAGCAC,0.0114
22,CAAACCGA,0.0658

row,Sequence,PBM E-score
1,CTTATAAC,0.177
2,GCTCGCTA,-0.0118
3,AATGCATG,0.254
4,AGACATAA,0.0308
5,AATATGTG,0.251
6,CATCGATA,0.149
7,CATTAGAA,0.11
8,CATACATA,0.161
9,CATATTAG,0.179
10,AGCCAGAT,-0.239
11,GACAAAGA,0.276
12,CGCTCAAA,0.0635
13,CTTAATAC,-0.0147
14,GAATAACA,0.252
15,ACTCGCGA,0.271
16,AATCGTGA,0.0886
17,CTTCATGA,0.207
18,GGCGACCC,-0.332
19,AAATAAAA,-0.0112
20,TCTTACAA,0.0371
21,AGGGGCGC,-0.103
22,GCTTACAC,0.23

row,Sequence,PBM E-score
1,ATCGGATA,0.276
2,AATATATA,0.244
3,CCACCATA,-0.0653
4,AATACACT,0.158
5,CTTACAAA,0.372
6,TAATCGAA,0.35
7,ATATCAGG,0.00611
8,ACCCGCGC,0.256
9,TAGTAATA,0.371
10,AAAGTCGC,0.124
11,GTCACTTA,0.151
12,AAACTAAT,0.36
13,AGTATCTC,0.178
14,CGCCCAGC,0.0197
15,CATAAGCC,0.0914
16,CATCCGTC,-0.00289
17,AGCGCTTA,0.336
18,CTCCCTGA,-0.247
19,AGGATCTA,-0.266
20,CGAGCTTC,0.258
21,ACTAATGG,0.209
22,AACGCGCT,0.0463

row,Sequence,PBM E-score
1,CAAAAGCG,0.0683
2,ATTACGAG,0.0536
3,AGCTGCGC,0.0681
4,AACGTAAT,0.261
5,GTATATAC,-0.0771
6,AGTTTGGC,0.109
7,CACGCTCA,0.261
8,AATATAGC,0.0229
9,ACATTTAG,-0.126
10,GTGTTAAC,0.168
11,CTAATAAA,0.0515
12,ATTGTCCA,0.132
13,CATGTGCG,0.173
14,CGGACGAC,-0.0294
15,AAATGATA,0.214
16,TCATATGA,0.321
17,ACTGTAGC,-0.136
18,CAAGACAG,-0.0259
19,ATGTAATC,0.168
20,CGACAGTC,-0.12
21,AACCTGCC,-0.164
22,AGCGCCAA,-0.0679

row,Sequence,PBM E-score
1,ACATAACA,0.273
2,CATTATAA,0.104
3,AAAGTTCT,0.0926
4,CATAATAA,-0.0382
5,ACACAACT,0.0775
6,CTGTGACA,0.209
7,CACCTAGA,-0.156
8,GCTGACCC,-0.145
9,CGATATTA,0.352
10,ACTAACTA,0.00503
11,AATCTGGC,-0.102
12,AGCGAAAT,-0.184
13,ATACACCA,0.12
14,ATAGAATC,-0.129
15,CACGATTA,0.162
16,CTTATCAC,0.0836
17,CATCCTGC,0.0554
18,GTAAGCTA,0.298
19,GCTGATTA,0.378
20,ATTTCGAC,-0.0837
21,CACGCGAA,0.0527
22,AAATAATA,0.248
